PubChem BioAssay (NCATS)
Inconclusive results are not listed. Activity calls are given as the source filed them. Calls come from the whole dose curve; as a rule, active = well fitted inhibition curve with a large enough effect; inconclusive = small, poorly fitted or top-dose-only effect; inactive = flat fitted curve, though single readings scatter.

Legend:
Assay in all cases: Cytotoxic Profiling of Annotated Libraries Using Quantitative High-Throughput Screening (AID 1296008); note: nearly all actives have a fitted effect of over 60% in size
Conditions in all cases: Five cell lines viability, CellTiter-Glo ATP luminescence, 48-72 h; max response: stronger effect = lower value
CRL-7250 = system: CRL-7250
Outline: (§1)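 Compounds were pin-transferred onto cells and incubated 48 or 72 hr at 37 degree Celsius, 95% humidity. CellTiter-Glo was added, plates sat 10 min at room temperature, then ATP-coupled luminescence was imaged as the viability read-out.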

HEK293 = system: HEK293
Outline: as §1

HaCat = system: HaCat
Outline: as §1

KB-3-1 = system: KB-3-1
Outline: as §1

NIH3T3 = system: NIH3T3
Outline: as §1
% is set by controls: 0 for no effect and ±100 for the full control effect; potency is the fitted concentration of half-maximal effect.

C#CCCCn1cc(-c2cccc3c2N[C@@H](C)CC(=O)N3)cn1
inactive: max response (HEK293) -6.8% | max response (HaCat) -14.3% | outcome (KB-3-1) | outcome (NIH3T3)
active: Potency (CRL-7250) 18.4 µM

CC(C)Oc1ccc(-c2nc(-c3cccc4c3CCC4NCCC(=O)O)no2)cc1C#N (stereo not given)
inactive: max response (CRL-7250) 0.795% | max response (HEK293) -10.1% | outcome (HaCat) | max response (KB-3-1) 8.29% | outcome (NIH3T3)

CC(=O)OCC1=C[C@@H]2OC(=O)C3=CO[C@@H](O[C@@H]4O[C@H](CO)[C@@H](O)[C@H](O)[C@H]4O)[C@H]1[C@@H]32
inactive: max response (CRL-7250) 2.42% | max response (HEK293) 4.59% | outcome (HaCat) | outcome (KB-3-1) | max response (NIH3T3) 0.706%

Cc1ccc2nc(NC(=O)CSc3nc4c(c(=O)n3-c3ccc(F)cc3)SCC4)sc2c1
inactive: max response (CRL-7250) -14.2% | max response (HEK293) -0.604% | max response (HaCat) 1.13% | max response (KB-3-1) 9.39% | outcome (NIH3T3)

Cc1occc1C(=O)n1ccnc1
inactive: max response (CRL-7250) -1.62% | max response (HEK293) 0.475% | max response (HaCat) 4.32% | max response (KB-3-1) 0.152% | outcome (NIH3T3)

C=C1CC[C@@H]2[C@](C)(CO)[C@H](O[C@@H]3O[C@H](CO)[C@@H](O)[C@H](O)[C@H]3O)CC[C@@]2(C)[C@@H]1C/C=C1/C(=O)OC[C@H]1O
inactive: max response (CRL-7250) -3.97% | max response (HEK293) -5.74% | outcome (HaCat) | max response (KB-3-1) -0.713% | max response (NIH3T3) -0.313%

C/C=C/C=C/C=C/C(=O)O[C@@H]1[C@@H](OC)C2=C(C(=O)N(C(CCC(=O)O)C(=O)O)C2)[C@@]2(C)CCCC(C)(C)[C@H]12 (stereo not given in full)
inactive: max response (CRL-7250) -4.83% | outcome (HEK293) | max response (HaCat) -8.01% | max response (KB-3-1) 0.124% | max response (NIH3T3) -12.6%

Cc1cc(C(=O)N2Cc3cnn(C)c3Nc3ccccc32)ccc1CNC(=O)N1CCN(Cc2cc(O)cc(O)c2)CC1
inactive: outcome (CRL-7250) | max response (HEK293) -0.745% | outcome (HaCat) | outcome (KB-3-1) | max response (NIH3T3) -0.633%

C[C@]1(O)CC[C@@H]2C(C(=O)O)=CO[C@@H](O[C@@H]3O[C@H](CO)[C@@H](O)[C@H](O)[C@H]3O)[C@@H]21
inactive: max response (CRL-7250) -9.18% | max response (HEK293) -5.73% | outcome (HaCat) | max response (KB-3-1) 0.108% | max response (NIH3T3) 1.11%

O=C(N[C@@H]1CC[C@@H](c2cccc(F)c2F)CN(CC(F)(F)F)C1=O)N1CCC(n2c(=O)[nH]c3ncccc32)CC1
active: Potency (HEK293) 16.4 µM
inactive: max response (CRL-7250) -4.99% | outcome (HaCat) | outcome (KB-3-1) | max response (NIH3T3) -12.6%

CC1(C)CC=C(C#Cc2ccccc2)c2cc(/C=C/c3ccc(C(=O)O)cc3)ccc21
inactive: max response (CRL-7250) -4.79% | max response (HEK293) 1.6% | outcome (HaCat) | max response (KB-3-1) 3.78% | max response (NIH3T3) -4.98%

O=C(OC(C(F)(F)F)C(F)(F)F)N1CCN(Cc2cccc(Oc3ccccc3)c2)CC1
inactive: outcome (CRL-7250) | max response (HEK293) -26.5% | outcome (HaCat) | max response (KB-3-1) -5.42% | max response (NIH3T3) 4.82%

OC[C@H]1O[C@@H](OCc2ccccc2)[C@H](O)[C@@H](O)[C@@H]1O
inactive: max response (CRL-7250) 0.468% | max response (HEK293) -5.26% | outcome (HaCat) | max response (KB-3-1) 1.59% | outcome (NIH3T3)

COCc1c(O)c(C(=O)O)c(C)c2c1OC(=O)c1c(C)cc(O)c(CO)c1O2
inactive: max response (CRL-7250) 0.001% | max response (HEK293) -3.82% | outcome (HaCat) | outcome (KB-3-1) | outcome (NIH3T3)

C=C1C[C@@]2(O)O[C@@]3(C[C@H]2C(C)C)[C@@H](C)CC[C@@H]13
inactive: outcome (CRL-7250) | max response (HEK293) -11.6% | max response (HaCat) -13.2% | max response (KB-3-1) 9.57% | outcome (NIH3T3)

CCCC(C(=O)O)c1c(C)nc2ccc(Cl)cc2c1-c1ccccc1 (stereo not given)
inactive: max response (CRL-7250) 3.26% | max response (HEK293) -5.83% | outcome (HaCat) | max response (KB-3-1) 2.25% | max response (NIH3T3) 1.27%

C[C@@]12CC3(S(=O)(=O)O)OC(O1)[C@]1(COC(=O)c4ccccc4)[C@H]3C[C@]21O[C@@H]1O[C@H](CO)[C@@H](O)[C@H](O)[C@H]1O
inactive: max response (CRL-7250) 2.31% | max response (HEK293) 2.36% | outcome (HaCat) | outcome (KB-3-1) | outcome (NIH3T3)

CC(C)(O)[C@@H]1CC[C@]2(CO)[C@@H](O)CC[C@](C)(O)[C@H]2[C@@H]1O[C@@H]1O[C@H](CO)[C@@H](O)[C@H](O)[C@H]1O
inactive: max response (CRL-7250) 1.76% | max response (HEK293) 1.77% | outcome (HaCat) | max response (KB-3-1) 8.79% | max response (NIH3T3) 0.484%

C[C@H]1CC(=O)C2=C(C1)C(O)C(O)[C@@]1(O)[C@H]2C(=O)c2cccc(O)c2[C@@H]1O (stereo not given in full)
inactive: max response (CRL-7250) -10.1% | max response (HEK293) 3.36% | outcome (HaCat) | outcome (KB-3-1) | max response (NIH3T3) 3.59%

COC(=O)[C@H](c1ccccc1Cl)N1CCC2SC(=O)C=C2C1 (stereo not given in full)
inactive: max response (CRL-7250) -4.86% | max response (HEK293) -11.7% | outcome (HaCat) | max response (KB-3-1) 7.5% | max response (NIH3T3) -12.1%

CC1(C)C[C@@H]2[C@H](C1)[C@@]1(C)C[C@]13C(O)OC[C@]3(O)[C@H]2O (stereo not given in full)
inactive: max response (CRL-7250) -3.6% | max response (HEK293) -0.838% | outcome (HaCat) | outcome (KB-3-1) | outcome (NIH3T3)

Nc1nc(COC(=O)c2ccc([N+](=O)[O-])cc2)nc(Nc2ccccc2)n1
inactive: max response (CRL-7250) -7.38% | max response (HEK293) -16.5% | max response (HaCat) -9.19% | max response (KB-3-1) -4.58% | outcome (NIH3T3)

CC(=O)NCC1CN(c2ccc(-c3ccc(CNCc4cn[nH]n4)cc3)c(F)c2)C(=O)O1 (stereo not given)
active: Potency (HEK293) 1.3 µM
inactive: max response (CRL-7250) 0.231% | max response (HaCat) 1.71% | max response (KB-3-1) -15.8% | outcome (NIH3T3)

O=C(O)/C=C/c1ccc(O[C@@H]2O[C@H](CO)[C@@H](O)[C@H](O)[C@H]2O)cc1
inactive: outcome (CRL-7250) | max response (HEK293) -0.219% | outcome (HaCat) | outcome (KB-3-1) | outcome (NIH3T3)

CC(=O)O[C@@H]1C(O)C[C@@]2(C)C(CC[C@@H](C)C23Cc2c(O)cc4c(c2O3)CNC4=O)C1(C)C (stereo not given in full)
inactive: max response (CRL-7250) 0.238% | max response (HEK293) 1.81% | outcome (HaCat) | max response (KB-3-1) -3.56% | max response (NIH3T3) -7.87%

Cc1cc(-c2nncc3c(C(C)(C)C)c(OCc4ncnn4C)nn23)no1
inactive: outcome (CRL-7250) | max response (HEK293) -4.36% | outcome (HaCat) | max response (KB-3-1) 6.49% | max response (NIH3T3) 1.34%

COC(=O)C1=COC(O[C@@H]2O[C@H](CO)[C@@H](O)[C@H](O)[C@H]2O)[C@@H]2[C@@](C)(O)[C@@H](OC(=O)/C=C/c3ccccc3)C[C@]12O (stereo not given in full)
inactive: max response (CRL-7250) 1.9% | max response (HEK293) -1.35% | outcome (HaCat) | outcome (KB-3-1) | max response (NIH3T3) 4.01%

C/C=C(\C)C(=O)OC1CC2C(CC=C3CC(OC4CC(OC)C(OC5CC(OC)C(OC6CC(OC)C(OC7CC(OC)C(OC8CC(OC)C(OC9OC(CO)C(O)C(O)C9O)C(C)O8)C(C)O7)C(C)O6)C(C)O5)C(C)O4)CCC32C)C2(O)CCC(C(C)=O)C12C (stereo not given)
inactive: outcome (CRL-7250) | max response (HEK293) -12.4% | outcome (HaCat) | max response (KB-3-1) 8.92% | outcome (NIH3T3)

C/C=C/C=C/C=C/C(=O)O[C@@H]1C=C(CO)[C@](O)(CO)[C@@]2(C)CCCC(C)(C)[C@H]12
active: Potency (HEK293) 12.8 µM
inactive: max response (CRL-7250) -5.67% | max response (HaCat) -1.12% | outcome (KB-3-1) | outcome (NIH3T3)

COc1cc(/C=C/C(=O)OC[C@H]2O[C@@H](OC3CC(C)=C(C(=O)O)C(C)(C)C3)[C@H](O)[C@@H](O)[C@@H]2O)cc(OC)c1O (stereo not given in full)
inactive: max response (CRL-7250) -3.13% | max response (HEK293) -1.71% | outcome (HaCat) | outcome (KB-3-1) | outcome (NIH3T3)

CC/C=C/C=C/C1(C)OC(CC(CO)OC)=CC1=O (stereo not given)
inactive: max response (CRL-7250) -6.3% | max response (HEK293) -18.9% | outcome (HaCat) | outcome (KB-3-1) | max response (NIH3T3) 1.62%

O=C(O)c1ccncc1Nc1nn(CCN2CCC(F)(F)CC2)c2ccc(F)cc12
inactive: max response (CRL-7250) -22.9% | max response (HEK293) 0.878% | outcome (HaCat) | max response (KB-3-1) 9.77% | max response (NIH3T3) 1.4%

C/C=C(\C)C(=O)OC[C@H]1O[C@H](O[C@H]2O[C@H](CO)[C@@H](O)[C@H](O)[C@H]2O[C@@H]2O[C@H](CO)[C@@H](O)[C@H](O)[C@H]2O)[C@H](O[C@@H]2O[C@H](CO)[C@@H](O)[C@H](O)[C@H]2O)[C@@H](O)[C@@H]1O
inactive: max response (CRL-7250) 0.965% | max response (HEK293) -1.76% | outcome (HaCat) | outcome (KB-3-1) | outcome (NIH3T3)

Oc1ccc(CC2NCCc3cc(O)c(O)cc32)cc1 (stereo not given)
inactive: max response (CRL-7250) 4.94% | max response (HEK293) -11.9% | max response (HaCat) 1.1% | max response (KB-3-1) 1.59% | outcome (NIH3T3)

C/C=C1/CC2C(=O)Nc3cc(O)c(OC)cc3C(=O)N2C1 (stereo not given)
inactive: max response (CRL-7250) -13.4% | max response (HEK293) 2.7% | outcome (HaCat) | max response (KB-3-1) 9.54% | outcome (NIH3T3)

CC(CCO)CCC1C2(C)CCCC(C)(C)C2CC[C@@]1(C)O (stereo not given in full)
inactive: outcome (CRL-7250) | max response (HEK293) -13.3% | max response (HaCat) -19.9% | max response (KB-3-1) 7.08% | outcome (NIH3T3)

COc1cnc(-n2cnc(C)n2)c2[nH]cc(C(=O)C(=O)N3CCN(C(=O)c4ccccc4)CC3)c12
inactive: outcome (CRL-7250) | max response (HEK293) -12.9% | outcome (HaCat) | outcome (KB-3-1) | outcome (NIH3T3)

CC1=CC2=C(C)C(=O)C(C)(O)C(O)C2CO1 (stereo not given)
inactive: max response (CRL-7250) -6.39% | max response (HEK293) -9.93% | outcome (HaCat) | max response (KB-3-1) 5.71% | max response (NIH3T3) 1.32%

CC(C)C1(O)NC(=O)C(CC2(O)c3ccccc3N3C(=O)C(C)(C)NC32)n2c1nc1ccccc1c2=O (stereo not given)
inactive: outcome (CRL-7250) | outcome (HEK293) | max response (HaCat) -2.62% | outcome (KB-3-1) | max response (NIH3T3) -5.54%

CC(=O)O[C@H]1C[C@@]2(C)[C@@H](CC[C@H]3[C@@]4(C)C=CC(=O)[C@@H](C)[C@@H]4[C@H](OC(C)=O)C(=O)[C@@]32C)/C1=C(\CCC=C(C)C)C(=O)O
inactive: max response (CRL-7250) 4.49% | max response (HEK293) -0.998% | outcome (HaCat) | max response (KB-3-1) 5.79% | max response (NIH3T3) -2.17%

COc1cc(C(=O)OC[C@@]2(O)CO[C@@H](O[C@H]3[C@H](Oc4ccc(O)cc4)O[C@H](CO)[C@@H](O)[C@@H]3O)[C@@H]2O)cc(OC)c1O
inactive: outcome (CRL-7250) | max response (HEK293) -3.3% | outcome (HaCat) | max response (KB-3-1) -0.593% | max response (NIH3T3) -1.11%
